Results filed as inconclusive are left out. A number with no mark means an inactive call. Calls of active or inactive are those of the source. Calls follow the shape of the dose curve; as a rule, active = well fitted cell-killing curve with a large enough effect in the repeat runs; inconclusive = weak or mixed curves, or effect the other way; inactive = flat fitted curve, though single readings scatter.
test: qHTS assay to identify small molecule antagonists of the retinoid acid receptor (RAR) signaling pathway - cell viability counter screen (AID 1159551); conditions: C3RL4 cells viability, ATP luminescence (CellTiter-Glo), 6 h; series mostly up to 92.4 µM; also: nearly all actives have a fitted effect of over 35% in size
Text: U.S. Tox21 Program National Center for Advancing Translational Sciences [NCATS] NIH Chemical Genomics Center [NCGC] U.S. Environmental Protection Agency [EPA] National Institutes of Environmental Health Sciences [NIEHS] National Toxicology Program [NTP] U.S. Food and Drug Administration [FDA] Tox21 Assay Overview: All-trans Retinoic acid (atRA) is the potent natural metabolite of retinol and plays an important role in normal embryonic development and maintenance of cellular phenotype in adult animals. atRA is the activating ligand for the retinoic acid receptors (RARs) which form heterodimers with retinoid X receptors (RXRs) on the retinoic acid response element (RARE). Through activation of the RAR/RXRs nuclear receptors, atRA regulates the transcription of a large number of protein-coding genes and regulatory RNAs. Intracellular levels of atRA are controlled by the retinol signaling pathway (RSP) that regulates the biosynthesis and catabolism of atRA to maintain physiological levels. Chemicals that interfere with the RSP can cause abnormal intracellular levels of atRA and therefore are potential developmental toxicants. To assess compounds for the potential adverse effect on embryonic development through interfering with retinol signaling, a cell-based RARE luciferase reporter gene assay was used. C3RL4 cell line (OARSA/CFSAN/FDA, Laurel, MD) was used to screen Tox21 10K compound library for identifying inhibitors of the RSP. Also cytotoxicity was assessed by determining the viability of cells based on the quantitation of ATP.
Tox21 Assay Protocol Summary: C3RL4 cells were seeded at 1,000/well in 4 uL of assay medium into white solid 1,536-well tissue culture plates (Greiner Bio-One North America Inc. Monroe, NC) using a Multidrop Combi (Thermo Scientific, Waltham, MA) dispenser. After incubation at 37 C and 5% CO2 for an overnight, 23 nL of compounds dissolved in DMSO, positive control or DMSO only were transferred by a Pintool station (Kalypsys, San Diego, CA). One ul of 1 uM (final concentration) of Retinol was added right after the compound addition by using a Flying Reagent Dispenser (FRD) (Aurora Discovery, San Diego, CA). After 6 hr incubation at 37 C and 5% CO2, 5 uL of CellTiter-Glo reagent (Promega Corporation, Madison, WI) was added to each assay plate using an FRD. Luminescence was quantified on a ViewLux plate reader (PerkinElmer, Waltham, MA) after 30 min incubation at room temperature.
% is scaled to controls: 0 for no effect and ±100 for the full control effect.

| Structure (SMILES) | outcome | activity change, negative = cytotoxicity |
| --- | --- | --- |
| Cc1ccc2cccnc2c1 | inactive | – |
| COC(C)(C)CC(C)=O | inactive | – |
| CCCCOCCCC | inactive | – |
| CC(C)(C)C(=O)CCc1ccc(Cl)cc1 | inactive | – |
| COc1cc(S(N)(=O)=O)cc(C(=O)O)c1OC | inactive | – |
| C/C(=N\O)c1ccc(OCC(=O)N2CCCCC2)cc1 | inactive | – |
| CCCCN=C(N)N=C(N)N | inactive | – |
| C/C(Cl)=C/CCl | inactive | – |
| CC(C)C[P+](C)(CC(C)C)CC(C)C | inactive | – |
| CC(O)C(CO)C(C)O (stereo not given) | inactive | – |
| CC(=O)Nc1ccc(OCCOCCOc2ccc(NC(C)=O)cc2)cc1 | inactive | – |
| CCC(C)SSC(C)CC (stereo not given) | inactive | – |
| C=CC(C)(CCC=C(C)C)OC(=O)C(C)C (stereo not given) | inactive | – |
| C=CCOC(=O)CCCCCCCC | inactive | – |
| O=Cc1ccccc1S(=O)(=O)O | inactive | – |
| CC1(C)S[C@@H]2[C@H](NC(=O)Cc3ccccc3)C(=O)N2[C@H]1C(=O)O (tested in a mixture with another compound) | inactive | – |
| O=C1CCCc2c(O)cccc21 | inactive | – |
| CC(=O)SCC(CC(=O)c1ccc(C)cc1)C(=O)O (stereo not given) | inactive | – |
| CCCc1ncc(C(=O)O)s1 | inactive | – |
| CC(=O)c1c(C)cc(C(C)(C)C)cc1C | inactive | – |

| Structure (SMILES) | outcome | activity change, negative = cytotoxicity |
| --- | --- | --- |
| CC(CC(=O)Cl)CC(C)(C)C (stereo not given) | inactive | – |
| CCC(=O)OCCOc1ccccc1 | inactive | – |
| CC(CN1CC(=O)NC(=O)C1)N1CC(=O)NC(=O)C1 (stereo not given) | inactive | – |
| O=C(O)Cc1c(Cl)ccc(Cl)c1Cl | inactive | – |
| C=CC(=O)OCC[N+](C)(C)C | inactive | – |
| CCOC(=O)CC(C(C)=O)C(C)=O | inactive | – |
| CCC(C)(C)C | inactive | – |
| O=S(=O)(O)c1cc(I)c(O)c2ncccc12 | inactive | – |
| O=Cc1ccc(C(=O)O)cc1 | inactive | – |
| CN1CCN(C(=O)C2CCCCC2)CC1 | inactive | – |
| CCCCCCCCCCCCCCCC(=O)OC | – | 3.42% [at 19 µM] |
| Cc1ccc(OC(=O)CC(C)C)cc1 | inactive | – |
| CN(C)CCc1c[nH]c2ccc(CS(=O)(=O)N3CCCC3)cc12 | inactive | – |
| NS(=O)(=O)c1cc2c(cc1C(F)(F)F)NCNS2(=O)=O | inactive | – |
| COc1ccc2cc(CCC(C)=O)ccc2c1 | inactive | – |
| CC1(C)CC(N)CC(C)(C)N1 | inactive | – |
| N=C(N)N1CCc2ccccc2C1 | – | -0.951% [at 8.39 µM] |
| C[Si](C)(C)O[Si](O)(O)O | inactive | – |
| BrCCOc1ccccc1 | inactive | – |
| CC[C@@]1(c2ccccc2)NC(=O)N(C)C1=O | inactive | – |
